Data as given in PubChem BioAssay (EPA / NIEHS).
Inconclusive results are not listed. Activity calls are given as the source filed them. Rule for the calls, unless noted: active = hit-call score of the fitted dose curve at least 0.9, where 1 is the maximum; inconclusive = response in the unintended direction; inactive = score below 0.9.

Key:
[1] = ATG_ERE_CIS: Attagene CIS-FACTORIAL HepG2 Assay for Estrogen Response Element (ERE) (AID 2282940; active = hit-call score of the fitted dose curve at least 0.9, where 1 is the maximum; inactive = score below 0.9); settings: HepG2 ERE cis-reporter, Attagene RNA transcript; actives raise or lower the signal
Procedure, shortened: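 Human liver cells (HepG2) bearing transiently transfected, promoter-regulated reporter units were exposed 24 h. Reporter mRNA induction was detected by capillary electrophoresis of labelled RT-PCR products and fitted bidirectionally to DMSO.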

[2] = biological target: Bile acid receptor (Homo sapiens) (UniProt Q96RI1); assay: ATG_IR1_CIS: Attagene CIS-FACTORIAL HepG2 Assay for human Nuclear Receptor Subfamily 1 Group H Member 4 (NR1H4), IR1 submotif (AID 2282946; active = hit-call score of the fitted dose curve at least 0.9, where 1 is the maximum; inactive = score below 0.9); settings: IR1 reporter transcription, actives raise or lower the signal
Procedure, shortened: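 Transient MRTU transfection, HepG2; 24 h dosing; RNA → RT-PCR → 6-FAM primer extension → HpaI digest → capillary electrophoresis fluorescence. Gain/loss of signal fitted relative to DMSO.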

[3] = ATG_GRE_CIS: Attagene CIS-FACTORIAL HepG2 Assay for human Glucocorticoid Response Elements (GRE) (AID 2282947; active = hit-call score of the fitted dose curve at least 0.9, where 1 is the maximum; inactive = score below 0.9); settings: HepG2 GRE cis-reporter, Attagene multiplex mRNA; actives raise or lower the signal
Procedure, shortened: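 Following 24 h chemical exposure of transiently transfected HepG2 cells, total RNA was reverse-transcribed and reporter cDNA amplified, fluorescently labelled and sized by capillary electrophoresis. Signal gain or loss was fitted relative to DMSO vehicle.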

[4] = ATG_M_19_TRANS: Attagene TRANS-FACTORIAL HepG2 Assay for M19 Transcription Factor (Internal Marker) (AID 2282974); settings: HepG2 Attagene TRANS-FACTORIAL M19 internal marker reporter
Procedure, shortened: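 Transfected HepG2 (GAL4-UAS MRTUs), 24 h compound, TriZol RNA, DNase-treated RT, reporter PCR, FAM label, HpaI digest, CE fluorescence; gain vs DMSO.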

[5] = ATG_GAL4_TRANS: Attagene TRANS-FACTORIAL HepG2 Assay for GAL4 (Internal Marker) (AID 2282976); settings: HepG2 Attagene TRANS GAL4 internal marker reporter
Procedure, shortened: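 HepG2 cells transiently transfected with multiplexed GAL4-UAS reporter constructs were dosed for 24 h. Reporter mRNA was measured by RT-PCR, 6-FAM primer extension, HpaI digestion and capillary electrophoresis, and gain of signal was fitted relative to DMSO.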

[6] = biological target: Glucocorticoid receptor (Homo sapiens) (UniProt P04150); assay: ATG_GR_TRANS: Attagene TRANS-FACTORIAL HepG2 Assay for human Glucocorticoid Receptor (GR) (AID 2282978); settings: HepG2 Attagene TRANS GR reporter, mRNA transcription;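 note: activators score as hits since higher reporter transcript over DMSO is fitted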
Procedure, shortened: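 After 24 h incubation with test chemical, transfected HepG2 cells were lysed for RNA; reporter cDNA was amplified, FAM-labelled, HpaI-digested and sized on a capillary analyser. Signal gain relative to DMSO was scored.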

[7] = biological target: Oxysterols receptor LXR-beta (Homo sapiens) (UniProt P55055); assay: ATG_LXRb_TRANS: Attagene TRANS-FACTORIAL HepG2 Assay for human Liver X Receptor beta (LXRb) (AID 2282981); settings: HepG2 Attagene TRANS GAL4-LXRb reporter, mRNA
Procedure, shortened: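 In this TRANS format, exogenous chimeric NR-Gal4 protein activity, not endogenous factors, drives reporter expression in transfected human HepG2 cells. Exposure lasted 24 h; reporter mRNA was read by fluorescent capillary electrophoresis.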

[8] = biological target: Hepatocyte nuclear factor 4-alpha (Homo sapiens) (UniProt P41235); assay: ATG_HNF4a_TRANS: Attagene TRANS-FACTORIAL HepG2 Assay for human Hepatocyte Nuclear Factor 4 alpha (HNF4a) (AID 2282982); settings: HepG2 HNF4a transactivation reporter, mRNA readout
Procedure, shortened: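 Cells used were human HepG2, transiently carrying GAL4-UAS reporter units read out against exogenous NR-GAL4 chimeras. Reporter transcript levels after 24 h dosing were quantified by fluorescent RT-PCR and capillary electrophoresis.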

[9] = biological target: human RAR-related Orphan Receptor beta (RORb), RORB (gene 6096) (UniProt Q92753); assay: ATG_RORb_TRANS: Attagene TRANS-FACTORIAL HepG2 Assay for human RAR-related Orphan Receptor beta (RORb) (AID 2283010)
Procedure, shortened: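 Readout is reporter-gene mRNA induction, detected as fluorescence after RT-PCR and capillary electrophoresis, fitted for gain of signal against DMSO controls. Transiently transfected HepG2 liver cells carrying GAL4-UAS reporter constructs were treated for 24 hours.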

[10] = biological target: human RAR-related Orphan Receptor gamma (RORg), RORC (gene 6097) (UniProt P51449); assay: ATG_RORg_TRANS: Attagene TRANS-FACTORIAL HepG2 Assay for human RAR-related Orphan Receptor gamma (RORg) (AID 2283011)
Procedure, shortened: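 Readout: reporter transcript induction (RT-PCR, fluorescent primer extension, capillary electrophoresis) after 24 h compound exposure of transiently transfected HepG2 cells carrying a RORg-Gal4 chimera and GAL4-UAS reporters; DMSO served as baseline, with increasing signal fitted.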

[11] = TOX21_p53_BLA_p2_viability: Viability Assessment in the Tox21 HCT-116 p53 Agonism Beta-lactamase Assay, Phase 2 (AID 2283591);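 note: compound exposure lasted 16 h at 37 °C; actives lower the ATP signal meaning cytotoxicity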
Procedure, shortened: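 HCT-116 p53-bla cells (4000/well) rested 5 h at 37C, then received compounds in DMSO (217-fold dilution) for 16 h at 37C, 5% CO2. After the CCF4 read, CellTiter-Glo was added; ATP luminescence was read after 30 min at room temperature.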

[12] = TOX21_p53_BLA_p3_viability: Viability Assessment in the Tox21 HCT-116 p53 Agonism Beta-lactamase Assay, Phase 3 (AID 2283593);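 note: cells exposed to compound for 16 h before reading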
Procedure, shortened: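 HCT-116 cells (4000/well) rested 5 h at 37C, then got DMSO compounds by pin tool (217-fold dilution) for 16 h at 37C, 5% CO2. After the bla read, CellTiter-Glo was added and luminescence read at 30 min, room temperature.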

[13] = TOX21_p53_BLA_p4_viability: Viability Assessment in the Tox21 HCT-116 p53 Agonism Beta-lactamase Assay, Phase 4 (AID 2283597);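 note: hits lower the luminescence signal meaning cytotoxicity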
Procedure, shortened: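 HCT116 p53-bla cells (4000/well) rested 5 h at 37C, then received compounds in DMSO (217-fold dilution) for 16 h at 37C, 5% CO2. CellTiter-Glo was added after the CCF4-AM read, and luminescence was read after 30 min at room temperature.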

[14] = biological target: Retinoic acid receptor alpha (Homo sapiens) (UniProt P10276); assay: ATG_DR5_RAR_CIS: Attagene CIS-FACTORIAL HepG2 Assay for human Retinoic Acid Receptor Alpha (RARE), DR5 submotif (AID 2282934; active = hit-call score of the fitted dose curve at least 0.9, where 1 is the maximum; inactive = score below 0.9); settings: HepG2 Attagene cis-factorial RARE DR5 reporter, mRNA; actives raise or lower the signal
Procedure, shortened: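 Transfected HepG2 reporter cells are exposed to chemicals for 24 h. Then RNA is extracted and the DR5 element reporter transcript is measured by RT-PCR and capillary electrophoresis, with bidirectional curve fitting relative to DMSO.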

[15] = ATG_VDRE_CIS: Attagene CIS-FACTORIAL HepG2 Assay for human Vitamin D Receptor Element (VDRE) (AID 2282968; active = hit-call score of the fitted dose curve at least 0.9, where 1 is the maximum; inactive = score below 0.9); settings: HepG2 VDRE cis-reporter transcription, actives raise or lower the signal
Procedure, shortened: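 RT-PCR/CE readout of reporter mRNA; HepG2, transient transfection, 24 h dosing; DMSO baseline; bidirectional analysis.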

[16] = ATG_M_06_TRANS: Attagene TRANS-FACTORIAL HepG2 Assay for M06 Transcription Factor (Internal Marker) (AID 2282983); settings: HepG2 Attagene TRANS M06 internal marker reporter
Procedure, shortened: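 HepG2 cells transiently transfected with multiplexed GAL4-UAS reporter transcription units; after 24 h compound exposure, reporter mRNA measured by RT-PCR, FAM-labelled primer extension, HpaI digestion and capillary electrophoresis. Gain-of-signal fitted versus DMSO baseline; background control readout.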

[17] = biological target: Nuclear receptor subfamily 4 group A member 2 (Homo sapiens) (UniProt P43354); assay: ATG_NURR1_TRANS: Attagene TRANS-FACTORIAL HepG2 Assay for human Nuclear Receptor Related Protein 1 (NURR1) (AID 2282985); settings: HepG2 Attagene TRANS reporter, mRNA readout
Procedure, shortened: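 After 24 h chemical dosing, total RNA from transiently transfected HepG2 cells was reverse-transcribed and reporter cDNA PCR-amplified, FAM-labelled and analysed by capillary electrophoresis. Activity fitted in positive direction, DMSO as negative control.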

[18] = biological target: human Peroxisome Proliferator-activated Receptor delta (PPARd), PPARD (gene 5467) (UniProt Q03181); assay: ATG_PPARd_TRANS: Attagene TRANS-FACTORIAL HepG2 Assay for human Peroxisome Proliferator-activated Receptor delta (PPARd) (AID 2283002)
Procedure, shortened: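 Measured quantity: GAL4-UAS reporter transcript induction in HepG2 after 24 h chemical dosing, with NR-Gal4 chimeras supplied by transient transfection. Detection by RT-PCR and capillary electrophoresis; upward fit against DMSO.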

[19] = biological target: human Vitamin D Receptor (VDR), VDR (gene 7421) (UniProt P11473); assay: ATG_VDR_TRANS: Attagene TRANS-FACTORIAL HepG2 Assay for human Vitamin D Receptor (VDR) (AID 2283022)
Procedure, shortened: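 HepG2 cells were transiently transfected with multiple GAL4-UAS reporter units, so signal reflects exogenous chimeric receptor-Gal4 activity. After 24 h compound exposure, reporter mRNA was measured by RT-PCR, fluorescent labelling and capillary electrophoresis, fitted for gain of signal versus DMSO.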

[20] = CCTE_Harrill_HTTr_Apoptosis_MCF7: CCTE's 6-hour Apoptosis Assessment for the High-Throughput Transcriptomics (HTTr) Platform, in MCF-7 cells cultured in DMEM + 10% fetal bovine serum, Harrill Lab (AID 2284011; active = hit-call score of the fitted dose curve at least 0.9, where 1 is the maximum; inactive = score below 0.9)
Procedure, shortened: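 MCF-7 cells in DMEM + 10% fetal bovine serum were exposed to chemicals for 6 hours over an eight-point dilution series. Caspase-3/7 activation was imaged by high content imaging with CellEvent Caspase 3/7 Green; bidirectional fitting used DMSO as baseline.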

Measured: AC50

Sequence of Glucocorticoid receptor (Homo sapiens) (P04150 whole entry, looked up): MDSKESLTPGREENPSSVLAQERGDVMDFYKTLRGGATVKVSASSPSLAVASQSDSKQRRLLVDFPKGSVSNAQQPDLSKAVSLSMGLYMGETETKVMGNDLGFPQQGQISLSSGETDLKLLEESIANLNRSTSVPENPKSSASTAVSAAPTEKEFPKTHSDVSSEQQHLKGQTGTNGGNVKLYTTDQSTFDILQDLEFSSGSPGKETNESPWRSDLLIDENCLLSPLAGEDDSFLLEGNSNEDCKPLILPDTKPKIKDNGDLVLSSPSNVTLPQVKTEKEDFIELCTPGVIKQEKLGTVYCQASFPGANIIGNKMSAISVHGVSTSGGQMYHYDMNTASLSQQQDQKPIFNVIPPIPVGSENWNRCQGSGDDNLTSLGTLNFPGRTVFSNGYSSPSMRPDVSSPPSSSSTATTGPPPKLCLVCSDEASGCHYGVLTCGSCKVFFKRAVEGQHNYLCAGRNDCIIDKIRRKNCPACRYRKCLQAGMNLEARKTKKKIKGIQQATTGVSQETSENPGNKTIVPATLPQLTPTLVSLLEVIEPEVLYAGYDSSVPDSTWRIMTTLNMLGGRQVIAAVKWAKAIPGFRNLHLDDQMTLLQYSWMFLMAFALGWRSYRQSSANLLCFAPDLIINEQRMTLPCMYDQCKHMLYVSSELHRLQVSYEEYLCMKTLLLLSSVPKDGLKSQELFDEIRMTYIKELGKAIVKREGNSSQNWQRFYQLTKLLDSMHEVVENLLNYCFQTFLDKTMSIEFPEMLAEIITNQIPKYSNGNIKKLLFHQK
Sequence of human RAR-related Orphan Receptor beta (RORb), RORB (gene 6096) (Q92753 whole entry, looked up, the tested form may be a part): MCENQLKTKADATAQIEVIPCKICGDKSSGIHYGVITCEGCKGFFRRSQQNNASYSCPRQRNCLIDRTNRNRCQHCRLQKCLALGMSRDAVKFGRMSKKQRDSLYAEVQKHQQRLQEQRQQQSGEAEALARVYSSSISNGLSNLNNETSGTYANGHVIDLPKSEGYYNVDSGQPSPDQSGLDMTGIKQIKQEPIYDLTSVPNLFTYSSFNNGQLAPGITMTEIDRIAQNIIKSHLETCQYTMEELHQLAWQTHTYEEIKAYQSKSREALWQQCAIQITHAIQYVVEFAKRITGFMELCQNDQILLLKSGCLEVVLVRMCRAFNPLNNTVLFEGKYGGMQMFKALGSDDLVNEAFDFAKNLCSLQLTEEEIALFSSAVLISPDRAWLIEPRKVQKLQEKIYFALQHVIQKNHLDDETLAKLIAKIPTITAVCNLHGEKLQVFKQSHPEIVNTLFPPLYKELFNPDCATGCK
Sequence of Hepatocyte nuclear factor 4-alpha (Homo sapiens) (P41235 whole entry, looked up, the tested form may be a part): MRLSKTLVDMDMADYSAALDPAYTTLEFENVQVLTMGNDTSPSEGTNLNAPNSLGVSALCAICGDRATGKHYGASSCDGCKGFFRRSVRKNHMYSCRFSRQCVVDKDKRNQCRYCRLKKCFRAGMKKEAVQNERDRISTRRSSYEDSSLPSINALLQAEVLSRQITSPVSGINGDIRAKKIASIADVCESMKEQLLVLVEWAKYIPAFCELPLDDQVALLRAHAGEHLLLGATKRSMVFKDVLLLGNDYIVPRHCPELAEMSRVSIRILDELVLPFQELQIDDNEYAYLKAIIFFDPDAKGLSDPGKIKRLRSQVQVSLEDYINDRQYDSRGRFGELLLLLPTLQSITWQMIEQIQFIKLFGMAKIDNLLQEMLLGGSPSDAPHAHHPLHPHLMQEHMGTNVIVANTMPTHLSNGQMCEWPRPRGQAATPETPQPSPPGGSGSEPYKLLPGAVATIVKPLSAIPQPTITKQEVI
Sequence of human RAR-related Orphan Receptor gamma (RORg), RORC (gene 6097) (P51449 whole entry, looked up, the tested form may be a part): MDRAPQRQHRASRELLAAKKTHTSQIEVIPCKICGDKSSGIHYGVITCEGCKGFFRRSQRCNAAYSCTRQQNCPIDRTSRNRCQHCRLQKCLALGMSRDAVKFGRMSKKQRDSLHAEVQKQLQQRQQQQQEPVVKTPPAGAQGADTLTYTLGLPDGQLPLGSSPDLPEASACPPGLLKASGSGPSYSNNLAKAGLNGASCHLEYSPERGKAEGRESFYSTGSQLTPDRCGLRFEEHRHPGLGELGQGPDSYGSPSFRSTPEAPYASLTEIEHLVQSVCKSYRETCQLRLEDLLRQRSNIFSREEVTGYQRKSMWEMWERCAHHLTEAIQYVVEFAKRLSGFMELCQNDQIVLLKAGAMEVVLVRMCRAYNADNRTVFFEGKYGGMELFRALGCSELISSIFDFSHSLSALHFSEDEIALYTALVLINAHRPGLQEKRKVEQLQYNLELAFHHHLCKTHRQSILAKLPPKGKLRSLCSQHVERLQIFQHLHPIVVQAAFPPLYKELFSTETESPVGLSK
Sequence of Retinoic acid receptor alpha (Homo sapiens) (P10276 whole entry, looked up): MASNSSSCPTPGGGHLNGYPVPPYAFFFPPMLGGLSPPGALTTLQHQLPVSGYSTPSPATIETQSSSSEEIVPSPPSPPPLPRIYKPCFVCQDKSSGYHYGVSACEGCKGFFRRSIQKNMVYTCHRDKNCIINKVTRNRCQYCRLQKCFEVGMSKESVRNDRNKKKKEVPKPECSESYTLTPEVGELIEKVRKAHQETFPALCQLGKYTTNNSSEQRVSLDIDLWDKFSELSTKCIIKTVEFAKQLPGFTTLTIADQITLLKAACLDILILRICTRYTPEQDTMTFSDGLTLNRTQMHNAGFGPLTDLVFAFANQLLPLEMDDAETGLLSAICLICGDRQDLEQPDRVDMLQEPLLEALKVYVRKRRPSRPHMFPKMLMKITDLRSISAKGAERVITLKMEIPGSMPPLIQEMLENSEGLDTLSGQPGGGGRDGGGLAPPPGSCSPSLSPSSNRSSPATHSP
Sequence of Nuclear receptor subfamily 4 group A member 2 (Homo sapiens) (P43354 whole entry, looked up): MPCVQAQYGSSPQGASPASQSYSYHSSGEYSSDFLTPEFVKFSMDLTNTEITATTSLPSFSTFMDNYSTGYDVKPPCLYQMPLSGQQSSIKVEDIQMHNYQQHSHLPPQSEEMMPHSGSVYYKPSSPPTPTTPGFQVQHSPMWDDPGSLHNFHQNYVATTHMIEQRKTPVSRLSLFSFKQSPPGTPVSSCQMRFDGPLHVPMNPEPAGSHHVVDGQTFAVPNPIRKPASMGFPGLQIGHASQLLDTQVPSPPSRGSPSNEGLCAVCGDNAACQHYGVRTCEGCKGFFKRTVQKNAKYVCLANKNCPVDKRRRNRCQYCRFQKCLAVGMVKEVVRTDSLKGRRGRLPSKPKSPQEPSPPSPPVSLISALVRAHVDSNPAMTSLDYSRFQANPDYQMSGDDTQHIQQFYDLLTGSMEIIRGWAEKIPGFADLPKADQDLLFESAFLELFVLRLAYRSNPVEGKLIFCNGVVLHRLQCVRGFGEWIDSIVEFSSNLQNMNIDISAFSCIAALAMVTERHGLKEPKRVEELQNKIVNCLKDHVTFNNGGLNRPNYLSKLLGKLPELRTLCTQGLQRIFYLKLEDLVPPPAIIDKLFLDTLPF
Sequence of Oxysterols receptor LXR-beta (Homo sapiens) (P55055 whole entry, looked up, the tested form may be a part): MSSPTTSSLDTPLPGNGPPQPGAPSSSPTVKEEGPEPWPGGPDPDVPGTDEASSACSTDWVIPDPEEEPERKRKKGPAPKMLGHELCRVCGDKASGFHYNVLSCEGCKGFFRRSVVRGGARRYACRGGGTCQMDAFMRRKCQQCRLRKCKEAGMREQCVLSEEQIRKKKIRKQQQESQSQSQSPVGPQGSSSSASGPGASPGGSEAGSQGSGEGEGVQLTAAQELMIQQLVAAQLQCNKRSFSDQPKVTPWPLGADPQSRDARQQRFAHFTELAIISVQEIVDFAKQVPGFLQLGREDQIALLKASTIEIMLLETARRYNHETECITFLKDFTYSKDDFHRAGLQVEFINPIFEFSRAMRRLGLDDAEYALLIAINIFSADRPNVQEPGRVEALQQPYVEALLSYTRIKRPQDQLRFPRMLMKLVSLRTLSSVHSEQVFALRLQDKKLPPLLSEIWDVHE
Sequence of Bile acid receptor (Homo sapiens) (Q96RI1 whole entry, looked up): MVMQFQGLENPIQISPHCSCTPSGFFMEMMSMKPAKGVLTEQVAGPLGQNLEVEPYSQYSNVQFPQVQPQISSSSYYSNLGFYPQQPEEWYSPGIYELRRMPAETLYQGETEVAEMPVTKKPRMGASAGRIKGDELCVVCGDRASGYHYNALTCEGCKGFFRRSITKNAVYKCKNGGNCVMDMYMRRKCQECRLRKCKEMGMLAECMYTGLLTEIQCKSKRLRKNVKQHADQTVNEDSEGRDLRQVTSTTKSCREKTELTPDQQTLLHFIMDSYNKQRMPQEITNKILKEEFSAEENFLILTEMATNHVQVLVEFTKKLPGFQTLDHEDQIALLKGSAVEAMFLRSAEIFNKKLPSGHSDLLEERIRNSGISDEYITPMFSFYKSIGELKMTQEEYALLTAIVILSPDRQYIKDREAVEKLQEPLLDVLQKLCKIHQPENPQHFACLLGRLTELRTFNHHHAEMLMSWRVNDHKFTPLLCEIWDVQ
Sequence of human Peroxisome Proliferator-activated Receptor delta (PPARd), PPARD (gene 5467) (Q03181 whole entry, looked up, the tested form may be a part): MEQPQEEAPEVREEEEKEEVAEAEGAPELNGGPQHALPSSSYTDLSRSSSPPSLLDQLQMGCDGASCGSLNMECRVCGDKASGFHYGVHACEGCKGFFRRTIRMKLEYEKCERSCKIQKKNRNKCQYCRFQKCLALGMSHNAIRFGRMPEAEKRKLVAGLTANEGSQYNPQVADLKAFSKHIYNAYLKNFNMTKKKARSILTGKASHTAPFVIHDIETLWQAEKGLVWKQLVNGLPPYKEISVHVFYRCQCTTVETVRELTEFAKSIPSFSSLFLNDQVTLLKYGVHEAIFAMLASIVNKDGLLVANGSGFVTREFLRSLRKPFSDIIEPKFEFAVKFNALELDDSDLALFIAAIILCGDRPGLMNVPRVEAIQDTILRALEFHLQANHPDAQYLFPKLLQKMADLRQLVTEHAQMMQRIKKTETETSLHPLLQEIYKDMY

CCCC=NO
inactive: [2] | [3] | [4] | [5] | [6] | [7] | [8] | [9] | [10] | [11] | [12] | [13]
active: [1] 43.5 µM

N#CC(c1ccccc1)c1ccccc1
active: [15] 30.3 µM
inactive: [14] | [2] | [5] | [8] | [16] | [17] | [18] | [9] | [19] | [11] | [12] | [13]

CCC(C)c1cc([N+](=O)[O-])cc([N+](=O)[O-])c1OC(=O)C=C(C)C (stereo not drawn)
active: [2] 26.5 µM | [15] 0.86 µM | [13] 13.2 µM
inactive: [3] | [5] | [6] | [8] | [17] | [18] | [11] | [12]

C[C@]12CC[C@H]3[C@@H](CC[C@@]45O[C@@H]4C(O)=C(C#N)C[C@]35C)[C@@H]1CC[C@@H]2O
active: [15] 33.9 µM
inactive: [7] | [8] | [16] | [17] | [18] | [19] | [11] | [12] | [20]

COc1cc(OC)c(OC)cc1C=O
active: [1] 27.6 µM
inactive: [15] | [4] | [5] | [8] | [17] | [19] | [11] | [12] | [13]

CC[N+](=O)[O-]
inactive: [14] | [8] | [16] | [17] | [18] | [19] | [11] | [12]

CCCCCCCCCCCC#N
inactive: [3] | [15] | [4] | [6] | [17] | [18] | [9]
active: [2] 165 µM

[N-]=[N+]=CC(=O)OC[C@H](N)C(=O)O
inactive: [14] | [2] | [15] | [5] | [7] | [17] | [18] | [9] | [19] | [12] | [13] | [20]

CCc1cc(C)cc(CC)c1-c1c(OC(=O)C(C)(C)C)n2n(c1=O)CCOCC2
inactive: [1] | [2] | [3] | [4] | [5] | [8] | [17] | [18] | [9] | [10] | [20]

O=C1Nc2ccc(Cl)cc2C(c2ccccc2)=NC1O (stereo not drawn)
inactive: [14] | [7] | [18] | [19] | [11] | [12] | [13] | [20]

CCC(C)(C)O
inactive: [1] | [15] | [5] | [6] | [8] | [16] | [17] | [10] | [20]
